Screening results deposited in PubChem BioAssay by National Center for Advancing Translational Sciences (NCATS).
SMN2 splice up – SMN2 splice variant enhancement | HEK293 SMN2-luciferase splicing reporter, luminescence, 30-36 h | Potency, µM (top dose mostly 46.1 µM), for inactives: at the top dose activity change, positive = activation, hits mostly activators | actives 2.8% (n = 210,000); also: % of control where 0% means no effect; nearly all actives have a fitted effect of over 55% in size
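HEK293 cells carry an SMN2 […]–luciferase reporter in which exon 7 inclusion puts luciferase in frame. Cells were plated 10-12 h before compound addition, then incubated 30-36 h at 37C. ONE-Glo luminescence was read; sodium butyrate at 4.5 mM final served as control.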
Rab9 prom act – activates the Rab9 promoter; Huh7 Rab9 promoter-luciferase reporter, luminescence, 24 h; Potency, µM (highest dose often 9.22 µM), for inactives: at the top dose activation, negative = inhibition, actives largely listed as activators; actives 2.8% (n = 320,000); AID 485297; also: % of control where 0% means no effect; nearly all actives have a fitted effect of over 60% in size
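Huh7 reporter line, Rab9 promoter upstream of luciferase. Compound exposure 24 h at 37 °C in reduced-serum medium with 10% FBS. Read-out: luminescence.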
FLuc modulator – firefly luciferase modulation, counter-screen for miR-21 project; P08659; purified FLuc, Km substrates, luminescence inhibition; Potency, µM (series often up to 57.5 µM), for inactives: top-dose activity change, negative = inhibition, hits mostly inhibitors; actives 6.9% (n = 360,000); AID 588342;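 also: plate controls were vehicle for no effect and reference inhibitor for full effect; nearly all actives have a fitted effect of over 55% in size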
Target sequence (P08659 whole entry, looked up): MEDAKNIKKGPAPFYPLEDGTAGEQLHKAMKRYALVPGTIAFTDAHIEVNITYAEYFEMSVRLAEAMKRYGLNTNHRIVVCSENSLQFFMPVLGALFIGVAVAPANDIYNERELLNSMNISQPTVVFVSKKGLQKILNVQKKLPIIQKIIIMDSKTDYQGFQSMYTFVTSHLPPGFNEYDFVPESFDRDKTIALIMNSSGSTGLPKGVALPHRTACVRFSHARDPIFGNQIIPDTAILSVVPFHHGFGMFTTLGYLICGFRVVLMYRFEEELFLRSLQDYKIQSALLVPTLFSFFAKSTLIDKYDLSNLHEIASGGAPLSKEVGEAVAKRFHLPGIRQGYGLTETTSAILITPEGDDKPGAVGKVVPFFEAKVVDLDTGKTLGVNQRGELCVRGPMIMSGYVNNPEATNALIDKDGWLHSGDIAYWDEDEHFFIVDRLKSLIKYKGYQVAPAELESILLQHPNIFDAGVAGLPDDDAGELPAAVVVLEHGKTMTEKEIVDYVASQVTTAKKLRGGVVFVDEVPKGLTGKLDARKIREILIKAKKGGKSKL
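Biochemical qHTS of compounds, final roughly 60 µM downward over six points, against 10 nM purified firefly luciferase using Km concentrations of substrates (10 uM D-luciferin, 10 uM ATP) in Tris acetate pH 7.5 buffer; luminescence output.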
NPC1 prom act – activators of NPC1 promoter; Huh7 NPC1 promoter luciferase reporter, 24 h; Potency, µM (series often up to 9.22 µM), without a hit: top-dose activation, usual class: activators; actives 2.4% (n = 320,000); AID 485313; also: % of control where 0% means no effect; nearly all actives have a fitted effect of over 60% in size
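Stable NPC1-promoter luciferase Huh7 line; cpd (DMSO) 24 h, 37 °C, 5% CO2; Amplite luciferase reagent 10 min RT; luminescence readout. qHTS format.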
ELG1 genotox – inducers of genotoxicity in HEK293T ELG1-luciferase cells; HEK293T ELG1-luciferase reporter, luminescence, 16 h; Potency, µM (highest dose often 46 µM), for the others: top-dose activity change, positive = activation, hits mostly activators; actives 1.3% (n = 330,000); AID 504466; also: % of control where 0% means no effect; nearly all actives have a fitted effect of over 60% in size
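Reporter readout depends on ELG1 protein level, which increases with genetic stress. After 16 hr compound exposure at 37 °C, luciferase activity was quantified using ONE-Glo.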
ELG1 DNA repair – ELG1-dependent DNA repair inhibition. actives 2.3% (n = 330,000). HEK293T ELG1-luciferase reporter, luminescence, 16 h; DNA damage induced by 5-fluorouridine. Potency, µM (doses to about 46.1 µM), inactives show at the highest dose activity change, negative = inhibition, usual class: inhibitors; also: % is scaled to controls: 0 for no effect and ±100 for the full control effect; nearly all actives have a fitted effect of over 55% in size
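HEK293T cells expressing luciferase-tagged ELG1 (2,000/well) received 5-Fluorouridine plus compound or DMSO for 16 hr at 37 °C. Luciferase was read by ONE-Glo luminescence after 30 min at room temperature.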
The depositor's hits bear a star; ? = inconclusive; nt = not tested or not shown; [ ] = remark or other dose. Rows were chosen to be rich in hits. Some 9.2% of all compounds tested hit in one or more screens of this group. Calls follow the shape of the dose curve; as a rule, active = well fitted curve in the direction sought with a large enough effect; inconclusive = small, poorly fitted or top-dose-only effect, or another doubt; inactive = no such curve, though single readings can be large; an effect the other way counts as inactive or inconclusive. Potency is read from the fitted curve at half-maximal effect.

SMILES	SMN2 splice up	Rab9 prom act	FLuc modulator	NPC1 prom act	ELG1 genotox	ELG1 DNA repair
O=C(Oc1c(CN2CCOCC2)cc(Cl)c2cccnc12)c1ccccc1F	-94%	-33%	1%	-39%	-15%	10µM*
O=C(OCC(=O)N(CCc1ccccc1)Cc1ccccc1)c1cc(S(=O)(=O)N2CCOCC2)ccc1F	nt	-1%	-2%	0%	17%	-23%
Cc1cc[n+](CC(=O)c2cc3ccccc3oc2=O)cc1	-2%	25%	24µM*	1%	15%	?
NC(=O)c1sc2nc(-c3cccs3)ccc2c1N	nt	?	9.5µM*	?	?	?
COc1ccc(CNc2oc(/C=C/c3cc(OC)c(OC)c(OC)c3)nc2C#N)cc1	?	nt	3%	nt	nt	nt
CCOC(=O)c1c(NC(=O)c2cc(-c3cccc(Cl)c3)on2)sc(C(C)=O)c1C	-2%	nt	-6%	nt	nt	nt
Nc1ccc2nn(-c3cccc4ccccc34)nc2c1	-3%	12%	19µM*	8%	7%	?
Cc1nc2ccccn2c1C(=O)N/N=C/c1ccc(CNC(=O)C(=O)Nc2ccccc2)o1	?	2%	19µM*	-5%	3%	-5%
O=C1NC(=Nc2ccc(O)cc2)S/C1=C/c1ccco1	29%	-12%	-1%	-19%	-6%	10%
O=C1/C(=C/C=C/c2ccco2)SC(=S)N1c1ccc(O)cc1	nt	6%	21µM*	5%	8%	?
CN1CCN(C(c2cccc(Br)c2)c2sc3nc(-c4ccco4)nn3c2O)CC1 (stereo unspecified)	nt	nt	-10%	nt	nt	nt
CCc1ccccc1NC(=O)c1ccc([N+](=O)[O-])s1	-46%	5%	3%	-3%	-10%	12µM*
Cc1cccc(NC(=O)CSC2=Nc3ccccc3C3=NC(CC(=O)NCc4cccs4)C(=O)N23)c1 (stereo unspecified)	7%	nt	-3%	nt	nt	nt
Cc1ccc(/C=c2\s/c(=C(/C#N)C(=O)N3CCCC3)n(Cc3ccco3)c2=O)s1	-34%	0%	0%	-5%	-4%	13µM*
c1ccc2c(c1)[nH]c1ccccc12	-3%	nt	nt	nt	nt	nt
Cc1csc(NC(=O)c2ccccc2[N+](=O)[O-])n1	-5%	4%	2%	-1%	4%	9%
Cc1ccc(S(=O)(=O)N(C(=O)c2ccncc2)c2ccc(OC(=O)c3ccncc3)c3ccccc23)cc1	-14%	9%	?	5%	-13%	18µM*
N#Cc1c(NC(=O)CSc2ncn[nH]2)sc2c1CCCCC2	-74%	-25%	7.6µM*	-18%	-14%	?
Cc1ccc(C(=O)N/C(=C/c2ccco2)C(=O)OCN2C(=O)c3ccccc3C2=O)cc1	-1%[1.84 µM]	-3%	11µM*	-2%	2%	16%
Nc1c(C(=O)Nc2ccc(Br)cc2)sc2nc(-c3ccco3)ccc12	-29%	-4%	?	23%	2%	8%
CCc1ccc(C(=O)COC(=O)c2cccc(N3C(=O)c4c(C)nc5ccccc5c4C3=O)c2)cc1	-18%	26%	1.7µM*	?	0%	?
O=C(NC(=S)Nc1ccccc1N1CCN(C(=O)c2ccccc2)CC1)c1cccs1	nt	-8%	5%	-8%	9%	?
Cc1c(-c2ccccc2)[nH]n2c(=O)c3c(nc12)CCCC3	11µM*	?	15µM*	?	?	?
Cc1ccc(N=C2NC(=O)/C(=C\c3ccco3)S2)cc1	16%	?	17µM*	?	?	?
CCOC(=O)C(C(=O)Nc1nc2ccccc2s1)C1CCCCC1 (stereo unspecified)	-20%	2%	-1%	4%	-1%	-5%
COC(=O)[C@H](CCSC)NC(=O)c1cccnc1SC	nt	-4%	-2%	0%	-3%	0%
O=C(Cc1cccs1)N/N=C/c1ccccc1	nt	23%	?	5%	12%	?
COc1ccc(/C=N/NC(=O)c2cccc(NC(=O)c3ccccc3Cl)c2)c(OC)c1	-28%	2%	4.3µM*	10%	14%	-7%
